Measurements taken from ChEMBL document CHEMBL3988442, “University of Dundee, Small-Polar-MMV Screening Library” (2021).
The whole screen tested about 48,000 compounds, of which about 13,000 (27%) showed an effect of 50% or more. The list shows a part of the results.

Test system: Wolbachia pipientis
Test: Anti-Wolbachia Cell-Based Screen
Assay type: functional
Set-up: scale not given: in the data most compounds retested in dose-response had high values
Conditions: 5 µM

| SMILES | Percent Effect [%] |
| --- | --- |
| Cc1cnc(C(=O)N2C[C@H](N3CCOCC3)[C@@H]3OCCC[C@@H]32)cn1 | 115.1 |
| CCc1nc(C2CCCN2CC(=O)Nc2cc(C)on2)no1 (stereo not drawn) | 106.9 |
| CN(C)Cc1nn(C)c2c1CN(S(=O)(=O)c1ccccc1F)C2 | 3.844 |
| Cc1cc(C)c2c(N3CCN(C(=O)N4CCOCC4)CC3)ncnc2n1 | 86.86 |
| CSc1ccc(OCCN2CCNC(=O)CC2)cc1 | 106.2 |
| Cc1nnc(CN(C)C2CCN(c3cccc(-c4cscn4)c3)CC2)o1 | -15.24 |
| O=C(C1CC1)N1CC[C@H](c2nc3ccccc3o2)C1 | 7.952 |
| O=C(Nc1ccccc1)C1CN(Cc2ccsc2)CC12CCOCC2.O=C(O)C(F)(F)F (stereo not drawn) | 4.234 |
| Cc1cc(S(C)(=O)=O)c(C)c(S(=O)(=O)NCC2CCC2)c1 | -2.164 |
| COC(=O)C1CN(Cc2ccc(-c3ccncc3)cc2F)C[C@@H](C)O1 (stereo partly drawn) | 4.503 |
| c1ccc2[nH]c(C3CCN(Cc4nnc(C5CC5)o4)CC3)nc2c1 | -0.6702 |
| CCN(Cc1nonc1C)C(=O)c1ccc(Br)o1 | 1.066 |
| CNC(=O)[C@@H](CC(C)C)N1CCC[C@H]1C(=O)N(C)Cc1cccnc1.Cl.Cl | 6.21 |
| OC(COCc1ccccc1)CSc1nnc2ccccn12 (stereo not drawn) | -5.176 |
| COCC(=O)NC[C@]1(O)CN(Cc2ccc3c(c2)OCCO3)C[C@H]1O | 114.3 |
| c1ncn(CC2CCCN(Cc3nc(C4CC4)no3)C2)n1 (stereo not drawn) | -1.701 |
| COCc1csc(NC(=O)NCc2ccsc2)n1 | -7.736 |
| CC[C@@H]1N(Cc2nccs2)CCC[C@]12CCC(=O)N2CCOC.O=C(O)C(F)(F)F | 100.4 |
| Cl.Cn1cc(CN(Cc2ccccc2)Cc2ccccn2)cn1 | 101.3 |
| O=C(CCN1CCCC1)N1CC[C@@H](c2ccc3ccccc3c2)[C@H](O)C1 | -4.226 |
| Cc1cc(N2CCC3(CCC(=O)N(CC4CC4)C3)CC2)nc(N)n1 | -10.67 |
| Cc1cc(NCc2ccccc2CN2CCCCC2)n2ncnc2n1 | -7.326 |
| CCc1nnc(CN(C)Cc2cccc(C(=O)Nc3cnn(C)c3)c2)o1 | -6.481 |
| CCOCCCNC(=O)CCCC(=O)n1nc(C)c2ccccc21 | 114.3 |
| Cc1ccc(N2CCCC3(CCN(C(=O)CC(F)(F)F)C3)C2)nn1 (stereo not drawn) | -9.607 |
| COCCN1CCc2ncnc(NC3CC3)c2CC1 | 94.73 |
| CC(C)c1cc(N2CC[C@H](F)C2)n2nccc2n1 | -1.052 |

| SMILES | Percent Effect [%] |
| --- | --- |
| CC(NC(=O)CCNC(=O)c1ccoc1)c1ccccc1 (stereo not drawn) | -1.423 |
| Cc1cccc(NC(=O)C2CCCN2C(=O)c2ccco2)c1C (stereo not drawn) | -37.39 |
| COCCn1ccnc1CN1CCc2[nH]cnc2C1c1cnn(C)c1C (stereo not drawn) | 99.98 |
| CC(Cn1cccn1)NCc1csc(-c2ccccc2F)n1 (stereo not drawn) | 0.9927 |
| CNS(=O)(=O)CC1CCCN1c1ccc(Cl)cn1 (stereo not drawn) | -0.6453 |
| CCCS(=O)(=O)N1CCN(c2cc(-n3nc(C)cc3C)nc(C)n2)CC1 | 56.72 |
| O=C(c1cncs1)N1CCc2[nH]nc(Nc3ccccc3)c2C1 | 117.5 |
| Cc1nc(CN2C(=O)CCC23CCN(Cc2ccoc2)CC3)cs1.O=C(O)C(F)(F)F.O=C(O)C(F)(F)F | 99.35 |
| Cc1ccnn1CCC(=O)N1C[C@H]2CC[C@@H]1CN(CC(=O)N(C)C)C2 | -3.709 |
| O=C(N1CCCCC1)N1CCN(CC(O)c2ccc(F)cc2)CC1 (stereo not drawn) | -12.83 |
| CC(NC(=O)Cn1cccn1)c1cccnc1 (stereo not drawn) | -3.155 |
| Cc1cc(N2CCN(C(=O)Cc3ccc4c(c3)OCO4)CC2)cc(C)n1 | -8.837 |
| CN(Cc1ccccc1)C(=O)CCN1CCC2(CC1)[C@H](O)C[C@@H]2O | -5.462 |
| CCOCCn1c(=O)[nH]c2cc(C(=O)N(C)Cc3nc(C)c[nH]3)ccc21 | -5.58 |
| Cc1ccc(S(=O)(=O)N2CCOc3ccccc32)cc1C(=O)O | -0.06219 |
| CCS(=O)(=O)N1CCn2c(COCC3CCOCC3)cnc2C1C (stereo not drawn) | -1.918 |
| Cc1ccc(=O)n(CC2(O)CCN(Cc3cnn(C)c3)CC2)n1 | 99.25 |
| O=C(O)C(F)(F)F.O=C(c1nc2c(o1)CN(CC1CCC1)C2)N1CCCC1 | 1.201 |
| CN1CCN(C(=O)C2(NC(N)=O)CCCCC2)Cc2ccccc21 | -12.44 |
| CCN1CCN(C[C@@H]2CN(c3ncc(Cl)cc3F)C[C@@H]2CO)CC1 | 3.895 |
| CCC(CNc1ncnc2oc(C)nc12)Cc1ccccc1 (stereo not drawn) | -28.36 |
| OC(CN1CCC(c2ccn[nH]2)CC1)c1ccc(F)cc1F (stereo not drawn) | 102.6 |
| Cc1cnccc1CN1CCN(C)C2(CCC(=O)N(CC3CC3)CC2)C1 (stereo not drawn) | -0.1133 |
| Cc1ccc(NC2CCN(C(=O)CN(C)C3CC3)CC2)nn1 | -0.8726 |
| O=C(NC1CC1)N1CCC2(CC1)C(=O)NCCN2Cc1ccccc1.O=C(O)C(F)(F)F | -18.73 |
| CC(C)NC(=O)[C@H]1C[C@@H]2CN(C(=O)NC(C)C)C[C@H]1O2 | -20.07 |
